Consider 47 compounds from PubChem BioAssay AID1851 (National Center for Advancing Translational Sciences (NCATS), 2009).

One may read the AC50 as the concentration giving half of the maximal activity seen.

Hit rate of the full screen: of about 16,000 compounds, about 5,700 (36%) were called active. About 24% were inconclusive and are not listed. This is one part of the list. Unmarked numbers belong to inactive results. Calls follow the shape of the dose curve; as a rule, active = well fitted curve in the direction sought with a large enough effect; inconclusive = small, poorly fitted or top-dose-only effect, or effect the other way; inactive = no such curve, though single readings can be large or run the other way.
% is scaled to controls: 0 for no effect and ±100 for the full control effect.

In the assay the target is Cytochrome P450 1A2 (Homo sapiens) (UniProt P05177). The assay is described as follows: Cytochrome panel assay with activity outcomes. Particulars: recombinant CYP, pro-luciferin dealkylation, luminescence, p450-cyp1a2; series mostly up to 57.1 µM; activity, negative = inhibition: at the top concentration.
Chain of Cytochrome P450 1A2 (Homo sapiens) (P05177 whole entry, looked up): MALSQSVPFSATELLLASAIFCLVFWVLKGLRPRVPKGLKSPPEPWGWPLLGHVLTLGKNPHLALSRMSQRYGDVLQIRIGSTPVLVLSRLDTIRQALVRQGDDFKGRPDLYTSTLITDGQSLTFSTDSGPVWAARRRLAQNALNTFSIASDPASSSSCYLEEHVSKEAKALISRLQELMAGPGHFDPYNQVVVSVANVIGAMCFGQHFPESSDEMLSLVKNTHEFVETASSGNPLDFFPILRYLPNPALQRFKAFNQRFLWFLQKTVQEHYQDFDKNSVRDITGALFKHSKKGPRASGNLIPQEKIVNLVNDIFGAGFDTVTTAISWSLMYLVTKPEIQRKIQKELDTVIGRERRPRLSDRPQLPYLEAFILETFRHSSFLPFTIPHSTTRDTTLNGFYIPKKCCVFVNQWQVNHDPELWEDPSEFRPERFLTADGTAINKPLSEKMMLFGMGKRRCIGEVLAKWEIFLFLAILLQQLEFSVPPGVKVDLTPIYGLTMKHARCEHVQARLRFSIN
On to `CCOC(=O)NCc1ccc2c(c1)cc(C)n2C`, for which the AC50 is 2000 nM (active).
On to `CC(=O)OC[C@@H]1O[C@@H](O/N=C2/C[C@@H](O)[C@@H](O)[C@@H]3[C@@H]4C(=O)N(C[C@@H]5CCCO5)C(=O)[C@H]4CC[C@H]23)[C@H](OC(C)=O)[C@H](OC(C)=O)[C@@H]1OC(C)=O`, for which the “activity, negative = inhibition” value is -5.84% [at 11.4 µM].
For `Clc1ccccc1-c1nc(-c2ccccc2)n[nH]1`, the AC50 is 1000 nM (active).
Regarding `O=[N+]([O-])c1cccc(/C=N/Nc2cc(Cl)nc(-c3ccccc3)n2)c1`, the AC50 is 1260 nM (active).
For `CCOC(=O)c1cc2c(=O)n3ccccc3nc2n(CCOC)c1=NC(=O)C(C)(C)C`, the AC50 is 3160 nM (active).
Still for that read-out and setting: next, `CCOC(=O)c1cc2c(=O)n3ccccc3nc2n(CCCOC)c1=NC(C)=O`: 12600 nM (active).
For the compound `COc1ccc(-c2cc(C(=O)O)c3c(C)nn(-c4ccccn4)c3n2)cc1`, the “activity, negative = inhibition” value is -1.78%.
As for `CCOc1ccc(C(F)(F)F)cc1NC(C)=O`, the AC50 is 100 nM (active).
Take `CN(C)c1ccc(-c2ccc3ncnc(N4CCNCC4)c3c2)cc1`: the AC50 was 2510 nM (active).
As for `Nc1ccc2[nH]cc(CCC(=O)O)c2c1`, the activity, negative = inhibition was -8.18% [at 11.4 µM].
Regarding `CNC(=S)NNC(=O)COc1ccccc1C`, the AC50 is 15800 nM (active).
For the compound `Cc1nn(C(=O)c2cccnc2)c(C)c1Sc1ccc(Br)cc1`, the AC50 was 7080 nM (active).
As to `CCOc1ccc(C(F)(F)F)cc1NC(=O)c1ccc(OC)c([N+](=O)[O-])c1`, the AC50 is 3550 nM (active).
For `COc1ccc([C@@H](Nc2ccccn2)c2cc(C(C)(C)C)cc(C(C)(C)C)c2O)cc1`, the “activity, negative = inhibition” value is 1.22% [at 2.29 µM].
The same measure, in the same setting: next, `CC(C)[C@H](CO)Nc1nc(Nc2ccc(C(=O)O)c(Cl)c2)c2ncn(C(C)C)c2n1`: -16.8%; `Cc1ccc(CNC(=O)C2(NC(=O)Nc3ccc(C)cc3)CCCCC2)cc1`: 6.22%.
Same read-out and setting: next, `CN(CC(=O)O)CC(=O)O`: -5.93% [at 2.29 µM].
Still for that read-out and setting: next, `O=c1n(-c2ccccc2)c(=O)n2n1CC[C@H]1/C(=N\OCc3ccccc3)[C@H]3O[C@@H]3[C@@H](O)[C@@H]12`: -12.4% [at 11.4 µM].
Take `CCc1ccc(OCC(=O)Nc2ccc(-c3nc4ccccc4o3)c(O)c2)cc1`: the “activity, negative = inhibition” value is 8.68%.
Turning to `CN1[C@@H]2CC[C@H]1CC(OC(=O)c1c[nH]c3ccccc13)C2` (some centres not stated), the “activity, negative = inhibition” value is 0.351%.
On to `Cc1nn(C(=O)c2ccco2)c(C)c1Sc1ccccc1`, for which the AC50 was 15800 nM (active).
As to `CCCCNC(=O)[C@@H]1Cc2ccccc2N1C(=O)[C@H](N)CC`, the AC50 was 20000 nM (active).
Consider `OCCNc1nc(SCc2ccccc2)nc2sc3c(c12)CCC3`, for which the AC50 was 1000 nM (active).
The same measure, in the same setting: next, `COCCNc1nc(SCc2ccccc2)nc2sc3c(c12)CCC3`: 1000 nM (active).
As to `c1ccc([P+](CC[P+](c2ccccc2)(c2ccccc2)c2ccccc2)(c2ccccc2)c2ccccc2)cc1`, the activity, negative = inhibition is -7.8% [at 11.4 µM].
Same read-out and setting: next, `CCC/C=C(\CCC)C(NS(=O)(=O)c1ccc(C(F)(F)F)cc1)c1ccc(-c2ccccc2)cc1` (configuration not stated): -18%.
Take `CC(CO)Nc1nc(SCc2ccccc2)nc2sc3c(c12)CCC3` (configuration not stated): the AC50 was 200 nM (active).
In the case of `Cc1nn(C(=O)c2ccco2)c(C)c1Sc1ccc(Br)cc1`, the AC50 was 14100 nM (active).
For the compound `O=C(Oc1ccccc1)N1CCC2(CC1)CCN(c1ccncc1)CC2`, the “activity, negative = inhibition” value was -10.5%.
In the case of `NS(=O)(=O)c1ccc(N=Nc2nc3[nH]c(=O)[nH]c(=O)c3[nH]2)cc1`, the activity, negative = inhibition was -13.4% [at 11.4 µM].
With `NCCCS(=O)(=O)O`, the “activity, negative = inhibition” value is -4.72%.
In the case of `COc1ccccc1CNc1ncncc1-c1ccc2c(c1)OCO2`, the AC50 was 158 nM (active).
Same read-out and setting: next, `COc1ccc(CNc2ncncc2-c2ccc3c(c2)OCO3)c(OC)c1`: 501 nM (active).
In the case of `CC(C)(N)CO[C@H]1C[C@H]2CC[C@@]1(C)C2(C)C`, the activity, negative = inhibition was -8.25% [at 11.4 µM].
Take `COC(=O)[C@@]1(Cc2ccccc2)[C@H]2c3cc(C(=O)N4CCCC4)n(CCc4ccccn4)c3C[C@H]2CN1C(=O)c1ccccc1`: the “activity, negative = inhibition” value was -11.2%.
Same read-out and setting: next, `CCCC[C@]1(C2CCCC2)Cc2cc(OCC(=O)O)c(Cl)c(Cl)c2C1=O`: -9.78%.
As to `c1nc(N2CCNCC2)c2cc(-c3ccc4c(c3)OCO4)ccc2n1`, the AC50 is 2000 nM (active).
On the same count and under the same terms, in the case of `CN1CCN(c2ncnc3ccc(-c4ccc5c(c4)OCO5)cc23)CC1` it was 2510 nM (active).
With `CC(=O)Nc1cc(C(F)(F)F)ccc1Oc1cccc(Br)c1`, the AC50 is 10000 nM (active).
As to `CCC(=O)O[C@@H]1[C@H](C)O[C@H](O[C@H]2[C@@H](N(C)C)[C@H](O)[C@@H](O[C@@H]3[C@@H](CC=O)C[C@@H](C)[C@@H](O)/C=C\C=C/C[C@@H](C)OC(=O)C[C@@H](OC(=O)CC)[C@H]3OC)O[C@H]2C)C[C@]1(C)O`, the activity, negative = inhibition was -13.6% [at 25.6 µM].
Still for that read-out and setting: in the case of `COC(=O)C/C=C\[C@@H](C)[C@@H](/C=N\O[C@@H]1O[C@H](COC(C)=O)[C@H](OC(C)=O)[C@H](OC(C)=O)[C@H]1OC(C)=O)OC` it was 8.95% [at 11.4 µM].
On the same count and under the same terms, next, `C=CCn1c(=O)c2c(nc(-c3ccc(S(=O)(=O)O)cc3)n2C)n(C)c1=O`: -15%.
In the case of `CC(=O)c1cn(CCCCCCCCCCn2cc(C(C)=O)c(=O)[nH]c2=O)c(=O)[nH]c1=O`, the “activity, negative = inhibition” value is 7%.
Consider `Cc1ccc(NC(=O)c2cc(NC(=O)CCC(=O)O)ccc2N2CCCCC2)cc1`, for which the “activity, negative = inhibition” value was -14.5%.
On to `O=[N+]([O-])c1ccc(N2CCN(Cc3ccccc3)CC2)c(S(=O)(=O)N2CCOCC2)c1`, for which the “activity, negative = inhibition” value was -0.304%.
On to `O=C(c1cccc(F)c1)N1CCC[C@@]2(CCN(c3ccncc3)C2)C1`, for which the “activity, negative = inhibition” value was -7.9%.
Still for that read-out and setting: next, `CC(=O)NNC(=O)C(O)(c1ccccc1)c1ccccc1`: 11.7%.
